The whole screen tested about 340,000 compounds, of which about 8,500 (2.5%) were called active. The entries come from a sample that favours actives as a whole. Unmarked numbers belong to inactive results.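 How the source made its calls: active means melting temperature shift of at least 10% of the positive control shift, at one fixed dose; inactive means the rest.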
What follows are molecules tested on Glutamate receptor ionotropic, NMDA 3A (GRIN3A) ligand-binding domain (assay: NR3A LBD thermal stabilization by compounds – biophysical, differential scanning fluorimetry, uHTS, primary screen (AID 1259313)). Conditions: at 25 µM, hits give high values, 0% = protein alone, 100% = glycine-bound protein.

Row | Structure (SMILES) | Tm shift relative to glycine control
1 | Cc1ccc(C)c(NC(=S)NNC(=O)c2csc(C)c2)c1 | 1.94%
2 | CSCCC(NC(=O)c1ccccc1)C(=O)N1CCN(Cc2ccc(Cl)cc2)CC1 (stereo unspecified) | 18.1% (active)
3 | C=C(C)C1CC=C(C)/C(=N/NC(=O)CCCNc2cccc(C)c2)C1 (stereo unspecified) | -0.09%
4 | COc1ccc(C(=O)COC(=O)COc2ccc(C)c(C)c2)cc1 | 12% (active)
5 | Cc1ccc(C(=O)OCC(=O)NC(=O)Cc2ccccc2)c(O)c1 | 0.78%
6 | O=c1c2ccccc2nc2n1C(CSCc1ccccc1)CS2 (stereo unspecified) | -1.4%
7 | COC(=O)[C@H](Cc1ccccc1)NC(=O)Nc1ccc(S(N)(=O)=O)cc1 | -3.46%
8 | NS(=O)(=O)c1ccc(N=Nc2c(O)[nH]c3ccc(Br)cc23)cc1 | 23.4% (active)
9 | O=C(Nc1ccc2c(c1)CCC2)c1ccc(Br)s1 | 14.5% (active)
10 | CCC(=O)Nc1nc(C)c(C(=O)Nc2cccc(Cl)c2)s1 | 0.19%
11 | COc1cc2ccccc2cc1C(=O)Nc1ccc(S(=O)(=O)Nc2cc(C)on2)cc1 | -5.06%
12 | CC(=O)Nc1ccc(NC(=O)c2ccc3c(c2)C(=O)N(c2ccccc2C)C3=O)cc1 | -0.29%
13 | O=C(CN(Cc1ccc(Br)cc1)S(=O)(=O)c1ccccc1)NCc1ccncc1 | 0.51%
14 | COc1cc(OC)cc(-c2cc3ccc(F)cc3cn2)c1 | 1.79%
15 | Cc1noc(C)c1S(=O)(=O)NCCc1ccc(S(N)(=O)=O)cc1 | 5.94%
16 | Cc1ccc(NC(=O)c2cccc(S(=O)(=O)N3CCCc4ccccc43)c2)nc1 | 2.57%
17 | O=C(c1ccc(F)cc1)N1CCC(n2nnc3ccccc32)CC1 | 3.22%
18 | CCOc1ccc(/C(O)=C2\C(=O)C(=O)N(c3ccc(OC)cc3)C2c2ccccc2[N+](=O)[O-])cc1 (stereo unspecified) | -0.41%
19 | O=C(c1ccc(-n2cnnn2)cc1)N1CCN(C(c2ccccc2)c2ccccc2)CC1 | -0.38%
20 | O=C1OCCN1C(=O)[C@H]1[C@H](c2ccccc2)C(c2ccc(F)cc2)=NN1c1ccccc1 | -6.51%
21 | O=C(NNC(=S)NC(=O)c1cn(-c2ccccc2)nc1-c1ccccc1)c1ccncc1 | -4.35%
22 | Cc1nn(-c2ccccc2)c2c1C(c1ccc(F)cc1)C(C#N)=C(N)O2 (stereo unspecified) | -4.31%
23 | CCOC(=O)N1CCN(C(=O)c2ccccc2SCC(=O)NCC2CCCCC2)CC1 | 0.96%

Row | Structure (SMILES) | Tm shift relative to glycine control
24 | COc1ccc(NC(=O)C(=O)NCC(=O)Nc2cccc(C(F)(F)F)c2)cc1 | 7.67%
25 | O=C(NC1(C(F)(F)F)NC(=O)N(C2CCCCC2)C1=O)c1ccco1 (stereo unspecified) | 1.55%
26 | O=C(CSC1=NCCS1)Nc1nc(-c2ccccc2)cs1 | -5.63%
27 | CCOc1ccc(N2C(=O)CC(N(CCc3ccc(OC)c(OC)c3)C(=S)Nc3ccccc3)C2=O)cc1 (stereo unspecified) | 14.8% (active)
28 | CC1CC(C)CN(CC(=O)Nc2ccc(S(N)(=O)=O)cc2)C1 (stereo unspecified) | 10% (active)
29 | O=C(O)c1ccccc1N=N/C(=N/Nc1cc(S(=O)(=O)O)ccc1O)c1ccccc1 | 25.2% (active)
30 | N#C/C(=C(/O)Cc1cccc2ccccc12)c1nc2ccccc2s1 | 19.3% (active)
31 | COc1cc2[nH]c(=S)n(Cc3ccc(F)cc3)c(=O)c2cc1OC | 16.4% (active)
32 | Cc1ccc(-n2c(C)cc(/C=N\NC(=O)CC(=O)NC(C)C)c2C)cc1 | -0.09%
33 | CN(CC(=O)Nc1ccccc1F)CC(=O)Nc1ccccc1Br | -1.08%
34 | COCCn1c(C)cc(C(=O)CSc2nnc(C3CC3)n2C2CC2)c1C | -0.08%
35 | COc1ccc(NC(=O)c2ccccc2CC[N+](=O)[O-])cc1 | 1.34%
36 | O=C(CC(NS(=O)(=O)c1ccc(Cl)cc1)c1ccco1)NC1CCCC1 (stereo unspecified) | -0.32%
37 | COc1ccc(Br)cc1/C=N/NC(=O)c1cccc(S(=O)(=O)N2CCOCC2)c1 | -9.01%
38 | CCOC(=O)N1CCN(C(=O)CN(C2CCCCC2)S(C)(=O)=O)CC1 | -2.35%
39 | COc1ccc(-c2ccc(Nc3ccc(S(=O)(=O)N4CCCC4)cc3)nn2)cc1OC | 18.4% (active)
40 | CCOc1ccc(-c2cc(C(=O)N/N=C/c3ccc(O)cc3)c3ccccc3n2)cc1 | 3.69%
41 | COc1ccccc1CNS(=O)(=O)c1ccc2c(c1)NC(=O)CS2 | 1.27%
42 | CS(=O)(=O)Nc1cccc(-c2cn3ccccc3n2)c1 | -0.95%
43 | CCCCCCC(O)(CCN1CCCCC1)c1ccccc1 (stereo unspecified) | -3.65%
44 | O=C(Nc1ccc2oc(-c3ccc4ccccc4c3)nc2c1)c1cccs1 | 25.9% (active)
45 | Brc1ccc(-c2csc(N/N=C/c3cccnc3)n2)cc1 | 3.34%
46 | Cc1ccc(C)c(N2CCN(C(=O)CCCCCn3c(=S)[nH]c4ccc(N5CCOCC5)cc4c3=O)CC2)c1 | -2.75%

Row | Structure (SMILES) | Tm shift relative to glycine control
47 | Cc1cc(C(=O)N2CCC(C(=O)O)CC2)c(C(F)(F)F)o1 | 2.93%
48 | Cc1ccc(C(=O)c2ccc(N3CCN(C)CC3)c([N+](=O)[O-])c2)cc1 | -4.39%
49 | CCSc1nsc(NC(=O)Nc2cccc(C(C)=O)c2)n1 | 0.77%
50 | O=C(Cn1c(NCCO)nc2ccccc21)c1ccc(Cl)cc1Cl | -1.09%
51 | COc1ccc2c(c1)C(SCC(=O)NCc1ccccc1)CC(C)(C)O2 (stereo unspecified) | -0.16%
52 | Cc1cc(-n2nc(C)cc2C)n2ncc(-c3ccccc3)c2n1 | 0.25%
53 | CC(C)NC(=O)CCCn1c(=S)[nH]c2cc3c(cc2c1=O)OCO3 | -1.68%
54 | O=C(Nc1ccc(Sc2ccc(Br)cc2)cc1)c1ccco1 | 11.6% (active)
55 | O=C(CCN1CCCCC1)N=Nc1c(O)[nH]c2ccccc12 | -1%
56 | CC(=O)Nc1ccc(NC(=O)CCN2C(=O)C3CC=CCC3C2=O)cc1 (stereo unspecified) | -1.24%
57 | Oc1ccc(-c2cccc(-c3ccc(O)cc3)c2)cc1 | 31.9% (active)
58 | CCNC(=O)CCc1nc(-c2ccc(C(C)(C)C)cc2)no1 | 2.39%
59 | c1cnc(N2CCN(c3ccc4ccccc4n3)CC2)nc1 | -1.6%
60 | O=S(=O)(c1cccc(Cn2nnc(-c3ccc(F)cc3)n2)c1)N1CCOCC1 | 0.18%
61 | CN(C)S(=O)(=O)N1CCC(Oc2cccc(C(=O)NCCCC3CCCC3)c2)CC1 | 0.18%
62 | CN(C)/C=C(/C(=O)c1ccccc1)S(=O)(=O)c1ccc(Cl)cc1 | -1.01%
63 | CCOc1ccccc1N1CCN(C(=S)Nc2ccc(S(N)(=O)=O)cc2)CC1 | 31.7% (active)
64 | CNC(=S)N1CCC(NC(=O)C(Cc2ccc(F)cc2)NC(C)=O)CC1 (stereo unspecified) | -1.22%
65 | NC(=S)Nc1c(Cl)cccc1Cl | 2.25%
66 | Cc1ccccc1NC(=S)NNC(=O)c1cccc(Br)c1 | -6.22%
67 | CCCCNC(=O)c1ccccc1NC(=O)c1ccccc1N(C)S(C)(=O)=O | 0.62%
68 | Cc1ccc(S(=O)(=O)N2[C@@H](c3ccc(Br)cc3)C(C(=O)O)=C[C@H]2CC2CCCC2)cc1 | -1.23%
69 | O=C(/C=C/c1ccco1)Nc1ccc(Oc2ccccc2)cc1 | 2.36%

Row | Structure (SMILES) | Tm shift relative to glycine control
70 | O=C(NCCCn1ccnc1)/C(=C\c1ccccc1F)NC(=O)c1ccccc1 | -0.09%
71 | COc1ccc([C@H]2CC(=O)C=C(/C=C/c3ccc(Cl)cc3)C2)cc1 | 25.2% (active)
72 | CCOc1ccc(N=C2SC(C(=O)O)CC(=O)N2C)cc1 (stereo unspecified) | 1.77%
73 | COc1ccccc1C(=O)NC(=S)Nc1ccccc1N1CCCCC1 | -4.34%
74 | O=C1C(=O)N(CCCN2CCOCC2)C(c2ccc([N+](=O)[O-])cc2)/C1=C(\O)c1ccc2c(c1)OCCO2 (stereo unspecified) | 0%
75 | CCN(C(=O)CSc1nnc(-c2ccc(OC(F)F)cc2)n1N)C1CCS(=O)(=O)C1 (stereo unspecified) | 0.42%
76 | O=C(c1cc(-c2ccc(Cl)s2)nc2ccccc12)N1CCOCC1 | -0.91%
77 | COc1cc2c(cc1OC)C(C(=O)Nc1cc(C)c(OC)c(C)c1)CC(=O)N2 (stereo unspecified) | 0.68%
78 | O=C(CSCc1ccc([N+](=O)[O-])cc1)Nc1cccc(C(=O)Nc2ccccc2C(=O)O)c1 | 11.3% (active)
79 | CCOC(=O)c1c(Cc2ccc(Cl)cc2)c[nH]c1C | -13.2%
80 | CC1CCCCC1NC(=O)Cn1cnc2c1c(=O)n(C)c(=O)n2C (stereo unspecified) | -0.41%
81 | Cc1ccccc1NC(=O)c1ccc(COc2ccc3c(C)cc(=O)oc3c2)cc1 | 12% (active)
82 | CNc1nc(Nc2ccc(C)c(Cl)c2)nc(N)c1[N+](=O)[O-] | 25.8% (active)
83 | CCC(C)(C)NC(=O)/C=C/c1cc(OC)c(OC)c(S(=O)(=O)N2CCc3ccccc32)c1 | 0.08%
84 | COc1ccc(S(=O)(=O)N2CCCCC2)cc1NC(=O)c1cc([N+](=O)[O-])ccc1N1CCOCC1 | -1.87%
85 | COc1ccccc1CNC(=O)CNC(=O)c1cn(-c2ccccc2OC)c(=O)c2ccccc12 | -0.54%
86 | O=C(CC1C(=O)NCCN1C(=O)c1ccc([N+](=O)[O-])cc1)Nc1cccc(Cl)c1 (stereo unspecified) | 0.67%
87 | CN1CCN(c2nc(Nc3ccc(O)cc3)nc3ccccc23)CC1 | -0.23%
88 | Cc1cc(C)c(OCC(=O)N(Cc2cccs2)C2CCS(=O)(=O)C2)c(C)c1 (stereo unspecified) | -2.05%
89 | O=C1N=C(N2CCc3ccccc3C2)S/C1=C\c1ccc(O)cc1 | -10.4%
90 | Cc1ccc(-c2cn3cc([N+](=O)[O-])ccc3n2)cc1 | 0.72%
91 | CCC(C(=O)OCC(=O)Nc1ccccc1-c1ccccc1)c1ccccc1 (stereo unspecified) | -2.7%

Reference: PubChem BioAssay AID1259313 (Sanford-Burnham Center for Chemical Genomics, 2017)
